Assay results published in PubChem BioAssay AID1402 (National Center for Advancing Translational Sciences (NCATS), 2008).
Inconclusive results are not listed. Calls of active or inactive are those of the source. The call rests on the fitted dose curve; in most records, active means well fitted curve in the direction sought with a large enough effect in the signal ratio; inconclusive means small, poorly fitted or top-dose-only effect, or effect the other way, or a change in a side signal; inactive means no such curve, though single readings can be large or run the other way; the % refers to the signal ratio.

Molecular target: Lutropin-choriogonadotropic hormone receptor (Homo sapiens) (UniProt P22888)
Test: Counterscreen for Agonists of Thyroid Stimulating Hormone Receptor: HTRF Activity in a Luteinizing Hormone Receptor Cell Line
Conditions: HEK293-LHR cells, cAMP HTRF ratio, 30 min; series mostly up to 91.7 µM
Text: NIH Chemical Genomics Center [NCGC] NIH Molecular Libraries Screening Centers Network [MLSCN] MLSCN Grant: 1 X01 MH080680-01 PI Name: Dr. Marvin Gershengorn, NIH NCGC Assay Overview: Confirmation of Thyroid Stimulating Hormone Receptor Agonists TSH is an alpha/beta heterodimeric glycoprotein hormone secreted from the anterior pituitary gland which belongs to the glycoprotein hormone family. The actions of TSH are mediated by a seven-transmembrane receptor, which upon TSH binding couples preferentially to the G-alpha (s) protein (Gs), resulting in activation of adenylate cyclase and increase in cyclic adenosine 3', 5' monophosphate (cAMP). The TSH receptor (THSR) is mainly expressed in thyroid follicular cells and regulates their growth and function. […] In order to confirm specificity of the compounds to the TSHR, a confirmatory assay was conducted on a similar family member, the Luteinizing Hormone (LH) receptor, transfected into a HEK 293 cell line, using an orthogonal detection technology to measure cAMP stimulation: antibody-based Homogeneous Time Resolved Fluorescence (HTRF).
NCGC Assay Protocol Summary: Homogeneous Time Resolved Fluorescence (HTRF) cAMP Assay. […] Plates were measured using the Envision plate reader (PerkinElmer, Boston, MA) with excitation at 330 nm and emissions of 615 nm and 660 nm. […]

Chain of Lutropin-choriogonadotropic hormone receptor (Homo sapiens) (P22888 whole entry, looked up): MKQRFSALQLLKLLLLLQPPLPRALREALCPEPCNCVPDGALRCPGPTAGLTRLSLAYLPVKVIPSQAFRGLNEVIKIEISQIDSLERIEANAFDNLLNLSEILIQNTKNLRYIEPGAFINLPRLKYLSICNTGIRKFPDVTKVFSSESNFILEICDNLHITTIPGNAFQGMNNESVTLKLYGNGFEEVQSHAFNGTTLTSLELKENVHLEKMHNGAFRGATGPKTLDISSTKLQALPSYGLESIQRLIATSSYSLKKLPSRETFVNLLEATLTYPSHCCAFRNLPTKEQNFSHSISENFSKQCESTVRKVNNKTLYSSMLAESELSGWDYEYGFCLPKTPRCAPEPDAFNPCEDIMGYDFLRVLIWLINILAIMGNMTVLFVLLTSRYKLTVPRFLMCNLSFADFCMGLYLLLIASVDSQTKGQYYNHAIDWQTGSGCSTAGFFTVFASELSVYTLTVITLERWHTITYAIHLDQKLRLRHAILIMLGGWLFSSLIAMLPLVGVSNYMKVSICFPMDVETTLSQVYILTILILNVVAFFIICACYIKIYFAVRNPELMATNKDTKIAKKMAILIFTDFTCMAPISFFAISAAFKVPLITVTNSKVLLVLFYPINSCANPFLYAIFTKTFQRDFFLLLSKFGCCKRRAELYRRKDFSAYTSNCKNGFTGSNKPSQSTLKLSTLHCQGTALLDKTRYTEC

Q: For `C=CCN1C(=O)C2(C(C(=O)OC)=C(N)Oc3c2c(=O)oc2ccccc32)c2ccccc21` (configuration not stated), which outcome is on record?
A: inactive

Q: `CCOC(=O)C1=C(N)Oc2c(c(=O)oc3ccccc23)C12C(=O)N(C)c1ccccc12` (configuration not stated) was tested. Which outcome did it give?
A: inactive
